Experimental data taken from PubChem BioAssay (NCATS).
Records with an inconclusive call do not appear. Entries that show only a call come without a potency. Calls of active or inactive are those of the source. Unless noted, the call rests on the fitted dose curve; in most records, active means well fitted curve in the direction sought with a large enough effect; inconclusive means small, poorly fitted or top-dose-only effect, or another doubt; inactive means no such curve, though single readings can be large; an effect the other way counts as inactive or inconclusive. Peptide text beside a SMILES is read from it.

Tests used:
[1] = biological target: Voltage-gated inwardly rectifying potassium channel KCNH2 (Homo sapiens) (UniProt Q12809); assay: qHTS Assay for Small Molecule Inhibitors of the Human hERG Channel Activity (AID 588834);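 further: lower thallium flux fluorescence means stronger hERG block; nearly all actives have a fitted effect of over 50% in size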
Outline: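 hERG-BacMam U2OS, 2000 cells/well; 0.7X FluxOR loading 1 hr RT dark; cpd ~10 min 37 °C; stim buffer; FDSS fluorescence 2 min @ 1 s; AC50 Hill fit.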

[2] = biological target: Luciferin 4-monooxygenase (Photinus pyralis) (UniProt P08659); assay: Biochemical firefly luciferase enzyme assay for NPC (AID 624030); further: nearly all actives have a fitted effect of over 70% in size
Outline: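 Counter-screen for direct inhibition of the luciferase enzyme by approved-drug library compounds, run at 10 nM enzyme in 50 mM Tris acetate (final). Luminescence was read within 5 min of enzyme-buffer addition and normalized to PTC124 versus DMSO (0%).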

[3] = S16 Schwann cell viability assay (CellTiter-Glo assay) (AID 624031); further: nearly all actives have a fitted effect of over 70% in size
Outline: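 Following overnight culture in 10% FBS DMEM, parental S16 rat Schwann cells are dosed for 24 h at 37 °C. Viability is read as CellTiter-Glo luminescence and expressed as % activity relative to DMSO (0%) and no-cell wells.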

[4] = S16 Schwann cell PMP22 intronic element firefly luciferase assay (AID 624032); further: nearly all actives have a fitted effect of over 30% in size
Outline: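 Rat S16 Schwann cells stably carrying a PMP22 intronic element-driven Fluc reporter were seeded overnight, then exposed to compounds for 24 h at 37 °C. Luminescence was normalized to PTC124 (positive control) and DMSO (0% activity).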

[5] = S16 Schwann cell PMP22 intronic element beta-lactamase assay (AID 624044; calls by dose curve; further: nearly all actives have a fitted effect of over 15% in size)
Outline: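 Rat S16 Schwann cells with beta-Lac driven by a PMP22 intronic element, compound-treated 24 h at 37 °C. LiveBLAzer FRET B/G read: 460 nm normalized to potassium clavulanate vs DMSO; 535 nm FRET as viability; concentration-effect curves classified.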
Potency means the concentration at half of the fitted maximal effect.

Chain of Voltage-gated inwardly rectifying potassium channel KCNH2 (Homo sapiens) (Q12809 whole entry, looked up): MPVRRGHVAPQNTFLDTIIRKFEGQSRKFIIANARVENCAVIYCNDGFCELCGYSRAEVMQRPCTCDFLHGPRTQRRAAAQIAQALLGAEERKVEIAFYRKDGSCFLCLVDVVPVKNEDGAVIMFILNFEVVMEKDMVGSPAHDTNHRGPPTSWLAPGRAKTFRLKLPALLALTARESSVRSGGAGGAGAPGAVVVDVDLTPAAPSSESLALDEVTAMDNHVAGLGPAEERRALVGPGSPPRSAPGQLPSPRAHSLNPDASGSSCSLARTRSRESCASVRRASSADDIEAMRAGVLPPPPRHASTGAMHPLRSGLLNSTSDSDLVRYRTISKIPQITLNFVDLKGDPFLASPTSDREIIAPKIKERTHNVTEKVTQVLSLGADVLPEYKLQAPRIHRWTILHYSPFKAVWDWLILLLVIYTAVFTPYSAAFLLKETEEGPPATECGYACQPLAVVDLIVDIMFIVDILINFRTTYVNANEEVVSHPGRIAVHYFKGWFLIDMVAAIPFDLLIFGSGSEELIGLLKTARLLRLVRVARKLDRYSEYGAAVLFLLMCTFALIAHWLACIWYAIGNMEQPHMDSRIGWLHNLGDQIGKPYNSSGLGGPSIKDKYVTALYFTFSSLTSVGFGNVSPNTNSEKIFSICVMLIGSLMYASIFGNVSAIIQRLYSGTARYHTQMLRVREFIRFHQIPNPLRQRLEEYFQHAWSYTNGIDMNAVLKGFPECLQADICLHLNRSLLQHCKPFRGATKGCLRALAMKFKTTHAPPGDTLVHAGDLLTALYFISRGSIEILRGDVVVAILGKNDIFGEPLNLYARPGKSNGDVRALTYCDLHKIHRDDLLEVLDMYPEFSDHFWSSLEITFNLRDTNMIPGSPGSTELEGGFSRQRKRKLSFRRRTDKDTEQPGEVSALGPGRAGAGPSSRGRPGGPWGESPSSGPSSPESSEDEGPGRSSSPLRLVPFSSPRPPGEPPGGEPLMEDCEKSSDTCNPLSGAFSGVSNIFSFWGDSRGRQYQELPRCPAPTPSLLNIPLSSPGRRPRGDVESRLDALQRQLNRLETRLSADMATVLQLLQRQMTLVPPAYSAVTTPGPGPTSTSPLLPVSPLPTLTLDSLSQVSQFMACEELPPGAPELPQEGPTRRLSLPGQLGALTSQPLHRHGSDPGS
Chain of Luciferin 4-monooxygenase (Photinus pyralis) (P08659 whole entry, looked up): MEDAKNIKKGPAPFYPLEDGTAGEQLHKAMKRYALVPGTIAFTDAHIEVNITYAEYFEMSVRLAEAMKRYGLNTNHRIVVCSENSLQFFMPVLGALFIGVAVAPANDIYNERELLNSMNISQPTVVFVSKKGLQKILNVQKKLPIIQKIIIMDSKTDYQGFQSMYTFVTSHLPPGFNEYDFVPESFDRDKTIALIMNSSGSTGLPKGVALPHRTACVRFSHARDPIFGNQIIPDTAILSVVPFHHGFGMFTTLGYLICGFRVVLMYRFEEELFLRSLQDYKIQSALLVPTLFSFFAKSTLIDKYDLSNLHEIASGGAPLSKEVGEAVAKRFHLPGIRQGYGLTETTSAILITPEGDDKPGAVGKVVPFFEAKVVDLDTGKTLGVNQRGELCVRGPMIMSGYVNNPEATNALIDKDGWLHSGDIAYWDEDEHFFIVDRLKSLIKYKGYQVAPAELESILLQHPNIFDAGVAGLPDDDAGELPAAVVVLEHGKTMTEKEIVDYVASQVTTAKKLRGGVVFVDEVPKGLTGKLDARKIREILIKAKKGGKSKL

SMILES | Potency [1] | Potency [2] | Potency [3] | Potency [4] | Potency [5]
Cc1c(C)c2c(c(C)c1O)CC[C@@](C)(CCC[C@@H](C)CCC[C@@H](C)CCCC(C)C)O2 | inactive | inactive | inactive | inactive | inactive
NC1C2CN(c3nc4c(cc3F)c(=O)c(C(=O)O)cn4-c3ccc(F)cc3F)CC12 (centres undefined) | inactive | inactive | inactive | inactive | inactive
CC(C)(C)C(=O)OCOC(=O)[C@@H]1N2C(=O)[C@@H](N=CN3CCCCCC3)[C@H]2SC1(C)C | inactive | inactive | inactive | – | inactive
CC[C@@]1(O)C(=O)OCc2c1cc1n(c2=O)Cc2cc3c([N+](=O)[O-])cccc3nc2-1 | inactive | inactive | – | 0.203 µM (active) | 1.41 µM (active)
CCOc1ccc2c(c1)C(C)=CC(C)(C)N2 | inactive | inactive | inactive | inactive | inactive
CC(=O)N[C@@H](CC(=O)O)C(=O)N[C@@H](CCC(=O)O)C(=O)O (Ac-Asp-Glu-OH) | inactive | inactive | inactive | inactive | inactive
CO[C@H]1C[C@@H]2CC[C@@H](C)[C@@](O)(O2)C(=O)C(=O)N2CCCC[C@H]2C(=O)O[C@H]([C@H](C)C[C@@H]2CC[C@@H](OCCO)[C@H](OC)C2)CC(=O)[C@H](C)/C=C(\C)[C@@H](O)[C@@H](OC)C(=O)[C@H](C)C[C@H](C)/C=C/C=C/C=C/1C | inactive | inactive | – | – | inactive
CCCCC/C=C\C/C=C\CCCCCCCC(=O)O | inactive | inactive | – | inactive | inactive
CCCCC(=O)O[C@]1(C(=O)CO)[C@H](C)C[C@H]2[C@@H]3CCC4=CC(=O)C=C[C@]4(C)[C@@]3(F)[C@@H](O)C[C@@]21C | inactive | inactive | inactive | inactive | inactive
O=C(O)c1cc(O)c2c(c1)[O][Bi][O]2 | inactive | inactive | inactive | inactive | inactive
CC(=O)Oc1c(C)cc(OCC(O)CNC(C)C)c(C)c1C (centres undefined) | inactive | inactive | inactive | inactive | inactive
CCOC(=O)C1=C(C)NC(C)=C(C(=O)OCC)C1c1ccccc1C=CC(=O)OC(C)(C)C | inactive | inactive | – | – | inactive
CCN(CC)CCOc1ccc(-c2nc3cc(Cl)ccc3s2)cc1 | 5.01 µM (active) | 6.42 µM (active) | – | inactive | inactive
O=C(Nc1cccc(C(F)(F)F)c1)c1cc(Br)cc(Br)c1O | inactive | 7.21 µM (active) | – | inactive | –
CCNC(=O)[C@@H]1CCCN1C(=O)[C@H](CCCN=C(N)N)NC(=O)[C@H](CC(C)C)NC(=O)[C@@H](Cc1c[nH]c2ccccc12)NC(=O)[C@H](Cc1ccc(O)cc1)NC(=O)[C@H](CO)NC(=O)[C@H](Cc1c[nH]c2ccccc12)NC(=O)[C@H](Cc1cnc[nH]1)NC(=O)[C@@H]1CCC(=O)N1 | 2.51 µM (active) | inactive | 6.42 µM (active) | 4.55 µM (active) | 22.4 µM (active)
CCCC(=O)Nc1ncnc2c1ncn2C1OC2COP(=O)(O)OC2C1OC(=O)CCC (centres undefined) | inactive | inactive | inactive | 5.73 µM (active) | inactive
C[C@@H]1CCC2[C@@H](C)[C@@H](O)O[C@@H]3O[C@@]4(C)CC[C@@H]1[C@@]23OO4 (some centres undefined) | inactive | inactive | inactive | 1.02 µM (active) | inactive
CC[N+](C)(C)Cc1ccccc1Br | inactive | inactive | inactive | inactive | inactive
O=CCCCC=O | inactive | inactive | inactive | inactive | inactive
CO[C@H](C(=O)[C@@H](O)[C@@H](C)O)C1Cc2cc3cc(O[C@H]4C[C@@H](O[C@H]5C[C@@H](O)[C@H](O)[C@@H](C)O5)[C@@H](O)[C@@H](C)O4)c(C)c(O)c3c(O)c2C(=O)[C@H]1O[C@H]1C[C@@H](O[C@H]2C[C@@H](O[C@H]3C[C@](C)(O)[C@H](O)[C@@H](C)O3)[C@H](O)[C@@H](C)O2)[C@H](O)[C@@H](C)O1 (some centres undefined) | inactive | inactive | inactive | inactive | 22.4 µM (active)
CC(C)N=c1cc2n(-c3ccc(Cl)cc3)c3ccccc3nc-2cc1Nc1ccc(Cl)cc1 | 7.08 µM (active) | inactive | inactive | – | inactive
O=C1CSC2(CCN(CCCN3c4ccccc4Sc4ccc(Cl)cc43)CC2)N1 | 7.08 µM (active) | inactive | 32.2 µM (active) | 32.2 µM (active) | inactive
